Rows were chosen to be rich in hits. Some 11% of all compounds tested hit in one or more screens of this group.
HEK293 tox – Cytotoxic Profiling in HEK 293 Cell Line of Diverse Libraries Using Quantitative High-Throughput Screening; HEK 293 viability, ATP luminescence (CellTiter-Glo), 48-72 h; Potency, µM (series often up to 115 µM), inactives show at the highest dose activity change, negative = cytotoxicity, most hits filed as inhibitors; 6.6% of 94,000 active; further: nearly all actives have a fitted effect of over 60% in size
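qHTS cytotoxicity; HEK 293, 250 cells/well; compound pinned; 48 or 72 hr, 37 degree Celsius, 5% CO2, 95% humidity; CellTiter-Glo, 10 min RT; luminescence (ATP).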
NPR1 antag – Natriuretic polypeptide receptor (hNpr1) antagonism - Primary qHTS; Atrial natriuretic peptide receptor 1 (Homo sapiens), P16066; HEK293 hNpr1 GloSensor cGMP, ANP-stimulated luminescence; Potency, µM (highest dose often 46.3 µM), inactives show at the highest dose activity change, negative = inhibition, usual class: inhibitors; 1.6% of 76,000 active; calls by dose curve; further: nearly all actives have a fitted effect of over 60% in size
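HEK293 cells stably expressing human Npr1 and cGMP GloSensor pGS-40F, loaded 2 h with 2% GloSensor reagent, given compound 30 min at room temperature. Luminescence read before and 20 min after 0.1 nM hNppA.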
FLuc inh – Firefly luciferase inhibition profiling of diverse chemical library using quantitative high-throughput screening; purified P. pyralis luciferase, luminescence, biochemical; Potency, µM (top dose mostly 115 µM), usual class: inhibitors; 2.5% of 76,000 active; Luciferin 4-monooxygenase (Photinus pyralis), P08659; further: nearly all actives have a fitted effect of over 65% in size
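Cell-free enzyme assay, 10nM P. pyralis luciferase, luciferin and ATP each at 10uM. Inhibition profiled over a 6-point titration, read as luminescence.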
NIH3T3 tox – Cytotoxic Profiling in NIH 3T3 Cell Line of Diverse Libraries Using Quantitative High-Throughput Screening; NIH 3T3 viability, CellTiter-Glo ATP luminescence, 48-72 h; Potency, µM (top dose mostly 96.7 µM), for the others: top-dose activity change, negative = cytotoxicity, most hits filed as inhibitors; 4.3% of 94,000 active; further: nearly all actives have a fitted effect of over 55% in size
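Luminescent ATP readout (CellTiter-Glo, 10 min RT) after 48 or 72 hr compound exposure of NIH 3T3 cells seeded at 400 cells/well in 1536-well format; quantitative HTS.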
Numbers without * were called inactive; i = inactive; ? = inconclusive; . = not tested or not shown; [ ] = dose if it differs, or a comment. Unless noted, the call rests on the fitted dose curve; in most records, active means well fitted curve in the direction sought with a large enough effect; inconclusive means small, poorly fitted or top-dose-only effect, or another doubt; inactive means no such curve, though single readings can be large; an effect the other way counts as inactive or inconclusive. On the % scale 0 is the no-effect control and ±100 the full control effect; potency means the concentration at half of the fitted maximal effect.

SMILES | HEK293 tox | NPR1 antag | FLuc inh | NIH3T3 tox
O=C1NCc2ccccc2CC12CCN(Cc1ccc(Oc3ccccc3)cc1)C2 (centres undefined) | ? | . | . | 32µM*
COc1ccccc1-c1cccc(C(=O)N2CCC[C@H]2C(=O)NCc2cccs2)c1 | 79µM* | . | . | -24%
Cc1ccc(-c2cccc(CN3CCCC(NC(=O)NC(C)C)C3)c2)cc1Cl (centres undefined) | -11% | . | . | ?
O=C(O)CCn1ncc2cc(OCC3CCN(C(=O)Oc4ccccc4Cl)CC3)ccc21 | -25% | 4% | ? | 18µM*
COc1ccccc1Nc1ccnc(N2CCCC(C(=O)NCC3CC3)C2)n1 (centres undefined) | ? | . | . | 35µM*
O=C(Nc1cccc(F)c1)[C@@H]1OCCN(C2CC2)[C@H]1c1ccccc1 | -30% | . | . | -25%
COc1cccc(-c2noc3c2CN(C(=O)c2ccc(C)cc2OC)CC3)c1 | ? | ? | i | ?
CC(=O)N1CCN(C(=O)c2ccc3nnc(Cc4ccc(Cl)cc4)n3c2)CC1 | i | . | . | -2%
COc1cccc(-c2noc(CC3CCN(C(=O)c4cc(OC)c(OC)c(OC)c4)CC3)n2)c1 | 45µM* | -18% | i | ?
CCOc1ccc(NC(=O)c2ccc3c(c2)N(CC)C2CCCCCN2C3=O)cc1 (centres undefined) | ? | -3% | i | ?
Cc1noc(C)c1CCC(=O)NC1CCc2nn(CC3CC3)c(=O)n2CC1 (centres undefined) | i | 4% | i | 2%
COCCn1c(C)cnc1CCNC(=O)NCCc1ccccc1 | -13% | -17% | i | -7%
COc1cccc(C(=O)N2CCC3(CC2)CCN(Cc2cccs2)c2ccccc2O3)c1 | ? | -5% | i | ?
Cc1nn(-c2ccccc2[N+](=O)[O-])c(C)c1[C@@H]1C=C[C@@H](NCc2ccco2)C1 | 89µM* | -17%[70.6 µM] | i | ?
CC(=O)N1CCN(c2nc(-c3c(C)noc3C)cc3cc(C(C)C)oc23)CC1 | ? | -2%[70.6 µM] | i | 50µM*
CNC(=O)c1cc(C2CC2)nc2onc(C3CCN(C(=O)c4cccnc4)CC3)c12 | 0% | . | . | -16%
CN1CCC(Cc2ccc(C(=O)NCC3CCCCC3)cc2)CC1 | ? | -7% | ? | 40µM*
COc1ccc(Cl)cc1NC(=O)CC1CCCN(c2cnn(C)c(=O)c2)C1 (centres undefined) | -18% | -14% | i | ?
Cn1cc(CN2CCOC[C@H]2c2nc(C(C)(C)C)co2)c2ccccc21 | 89µM* | 9%[70.6 µM] | i | ?
CSc1ccc(NC(=O)c2cc(-c3ccc[nH]3)n[nH]2)cc1 | -25% | -2% | 4.5µM* | -10%
O=C(c1ccccc1Cl)N1CCC2(CC1)Cc1ccccc1NC2=O | 45µM* | 5% | i | ?
COc1ccccc1Nc1ccnc(N2CCCC(C(=O)N3CCCCC3)C2)n1 (centres undefined) | 35µM* | . | . | 35µM*
O=C1CC2(CCN(Cc3cccc4ccccc34)CC2)Oc2ccccc21 | 35µM* | -14% | i | ?
COc1ccc(OC)c(S(=O)(=O)N2CCC(c3nc(-c4cccn4C)no3)CC2)c1 | 40µM* | . | . | ?
O=C(NCc1ccccc1Cl)c1nc2sccn2c1-c1cccc(C(F)(F)F)c1 | 25µM* | . | . | ?
SMILES | HEK293 tox | NPR1 antag | FLuc inh | NIH3T3 tox
CCC(C)NC(=O)Cn1cccc1-c1nc(-c2ccc(OC)c(F)c2)no1 (centres undefined) | ? | 0% | i | ?
O=C(c1cnn2ccccc12)N1CCC(Cc2cccc(CO)c2)C1 (centres undefined) | ? | 7.1µM* | ? | ?
CCc1nc2c(c(-c3ccc(Cl)cc3)n1)CN(Cc1ccccn1)CC2 | 0% | 2% | i | -20%
O=C(O)CCC(=O)N1CCC2(CC1)Cc1ccccc1N(C(=O)C1CCCC1)C2 | -17% | . | . | ?
Cc1cc(C)nc(CNC(=O)c2ccc3nc(-c4ccc(F)cc4)cn3c2)n1 | 1% | -1% | i | 5%
COc1ccc(CN2CC(CNc3ccccc3)C3(C2)CN(c2ccccc2)C3)cc1O (centres undefined) | 40µM* | -8%[70.6 µM] | i | 28µM*
COC(=O)N1CCC(C(=O)N2CCC(c3nc4ncccc4[nH]3)CC2)C1 (centres undefined) | 35µM* | . | . | ?
CC(C)(C)c1cc(C[C@H]2CNCC[C@H]2CC(=O)Nc2ccccc2)no1 | ? | -16%[70.6 µM] | i | 112µM*
COc1ccc(F)cc1-c1cccc(C(=O)NCCNC(C)=O)c1 | -25%[172 µM] | . | . | ?
O=C(OCc1ccccc1)N1CCC2(CC1)C(=O)NN=C2C1CC1 | 112µM* | -2%[70.6 µM] | i | -11%[138 µM]
Cc1ccc(-c2cccc(CN3CCCC(NC(=O)C4CCCC4)C3)c2)cc1Cl (centres undefined) | -9% | . | . | -15%
O=C(NCc1ccccc1Cl)c1ccc2nnc(-c3ccoc3)n2c1 | 112µM* | . | . | ?
Cc1ccc(-c2cc(C(=O)NCc3ccc(F)cc3)nn3cnnc23)cc1 | 1% | . | . | -16%
COc1ccc(C(=O)N[C@@H]2CCC[C@@H]2C(=O)N2CCN(c3ccc(Cl)cc3)CC2)cc1 | ? | -22% | i | -29%
O=C1Nc2ccccc2CC12CN(Cc1c[nH]c3ccccc13)C2 | -26% | . | . | ?
COc1cccc(Nc2ccc3c(n2)C(C)(C(=O)NC2CCC2)CN(C)C3)c1 (centres undefined) | ? | -3%[70.6 µM] | i | ?
CC(=O)Nc1ccc(-c2nnc3n2CCN(C(=O)c2ccccc2)C3)cc1 | -18% | . | . | -3%
COc1ccccc1CC(=O)NCCn1ccn2nc(-c3ccc(C)c(C)c3)cc2c1=O | -6% | -5% | i | -23%
O=C(NC1CCCN(CCn2nc3n(c2=O)CCCC3)C1)c1ccc(C(F)(F)F)cc1 (centres undefined) | 5% | . | . | -16%
COCCNC(=O)c1cn2cc(-c3ccc(C)cc3)sc2n1 | 100µM* | . | . | ?
